ELG1 genotox = genotoxicity induction in ELG1-luciferase HEK293T cells. 330,000 tested, 1.3% active. Potency, µM (doses to about 46 µM), inactives show at the highest dose activity change, positive = activation, hits mostly activators. HEK293T ELG1-luciferase reporter, luminescence, 16 h; note: % of control where 0% means no effect; nearly all actives have a fitted effect of over 60% in size
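Reporter readout depends on ELG1 protein level, which increases with genetic stress. After 16 hr compound exposure at 37 °C, luciferase activity was quantified using ONE-Glo.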
NPC1 prom act = activators of NPC1 promoter | Potency, µM (titrated, usually from 9.22 µM), for the others: at the highest dose activation, hits mostly activators | AID 485313 | 320,000 tested, 2.4% active | Huh7 NPC1 promoter luciferase reporter, 24 h; note: % of control where 0% means no effect; nearly all actives have a fitted effect of over 60% in size
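Stably transfected Huh7 (NPC1 promoter→luciferase), 1500 cells/well in Opti-MEM + 10% FBS, 2 h settle, then compound 24 h at 37 °C. Luminescence after 10 min with Amplite reagent.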
FLuc counter = counter-screen for miR-21 project: firefly luciferase inhibitors or activators. P08659. purified FLuc, Km substrates, luminescence inhibition. Potency, µM (titrated, usually from 57.5 µM), for the others: at the top dose activity change, negative = inhibition, usual class: inhibitors. 360,000 tested, 6.9% active. AID 588342;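 note: plate controls were vehicle for no effect and reference inhibitor for full effect; nearly all actives have a fitted effect of over 55% in size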
Target sequence (P08659 whole entry, looked up): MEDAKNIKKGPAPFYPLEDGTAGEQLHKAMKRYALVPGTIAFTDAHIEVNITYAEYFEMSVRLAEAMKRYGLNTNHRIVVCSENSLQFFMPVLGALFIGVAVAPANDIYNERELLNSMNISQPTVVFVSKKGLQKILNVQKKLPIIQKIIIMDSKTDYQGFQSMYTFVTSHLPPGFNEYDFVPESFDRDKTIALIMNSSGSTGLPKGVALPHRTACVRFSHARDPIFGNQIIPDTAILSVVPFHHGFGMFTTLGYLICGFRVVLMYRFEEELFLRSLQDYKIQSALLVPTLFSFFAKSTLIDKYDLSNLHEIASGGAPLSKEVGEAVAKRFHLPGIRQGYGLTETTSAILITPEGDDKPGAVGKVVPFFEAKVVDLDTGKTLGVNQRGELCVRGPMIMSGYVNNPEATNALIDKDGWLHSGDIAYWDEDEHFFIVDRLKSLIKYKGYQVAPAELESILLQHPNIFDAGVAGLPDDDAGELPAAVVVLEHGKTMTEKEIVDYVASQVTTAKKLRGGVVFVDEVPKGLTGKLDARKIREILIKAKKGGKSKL
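Purified P. pyralis luciferase (10nM final) with 10uM D-luciferin and 10uM ATP (Km levels) in 50mM Tris acetate pH 7.5, 10mM Mg acetate, 0.01% Tween-20, 0.05% BSA; qHTS 6-point titration, ~60 µM downward; luminescence read.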
Luc counter = counter-screen: inhibitors of Kinase-Glo firefly luciferase | Q27757 | Potency, µM (top dose mostly 38.3 µM), for inactives: top-dose activity change, negative = inhibition, usual class: inhibitors | AID 1379 | Kinase-Glo luciferase, ATP luminescence, 8 min | 200,000 tested, 0.28% active; note: % is set by controls: 0 for no effect and ±100 for the full control effect; nearly all actives have a fitted effect of over 60% in size
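Compounds were added to a substrate mix at pH 7.2 (50 mM imidazole, 10 uM ATP, within the enzyme's linear range), followed by Kinase-Glo detection reagent; luminescence was measured after 8 minutes at ambient temperature.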
Rab9 promoter act = Rab9 promoter activation; Huh7 Rab9 promoter-luciferase reporter, luminescence, 24 h; Potency, µM (titrated, usually from 9.22 µM), for inactives: top-dose activation, negative = inhibition, actives largely listed as activators; AID 485297; 320,000 tested, 2.8% active; note: % of control where 0% means no effect; nearly all actives have a fitted effect of over 60% in size
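Luminescence read-out: Huh7 cells stably expressing Rab9-luciferase, treated 24 h with compound at 37 °C, then lysed with luciferase reagent for 10 min at ambient before reading.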
SMN2 splice up = increases expression of the SMN2 splice variant; HEK293 SMN2-luciferase splicing reporter, luminescence, 30-36 h; Potency, µM (doses to about 46.1 µM), for inactives: at the top dose activity change, positive = activation, actives largely listed as activators; 210,000 tested, 2.8% active; note: % of control where 0% means no effect; nearly all actives have a fitted effect of over 55% in size
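HEK293 cells carry an SMN2 minigene-luciferase reporter in which exon 7 inclusion puts luciferase in frame. Cells were seeded at 2000 cells/well, attached for 10-12 hours, then exposed to compounds for 30-36 hours at 37C before ONE-Glo luminescence.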
Active calls of the source: *; ? = inconclusive; / = not tested or not shown; ! = not active in a repeat; [ ] = dose if it differs, or a comment. Hits are enriched below; roughly 7.4% of the tested compounds scored in any of these assays. Calls come from the whole dose curve; as a rule, active = well fitted curve in the direction sought with a large enough effect; inconclusive = small, poorly fitted or top-dose-only effect, or another doubt; inactive = no such curve, though single readings can be large; an effect the other way counts as inactive or inconclusive. Potency is the fitted concentration of half-maximal effect.

SMILES | ELG1 genotox | NPC1 prom act | FLuc counter | Luc counter | Rab9 promoter act | SMN2 splice up
COc1ccccc1N1CCN(C(=O)c2ccc3c(c2)N(Cc2ccccc2)C(=O)c2ccccc2S3(=O)=O)CC1 | / | / | 1% | / | / | -22%
COc1ccc(/C=N/n2cnnc2SCc2ccc(OC)cc2)cc1 | 1% | 4% | 13µM* | 2% | -2% | -5%
CCOC(=O)c1c(C)[nH]c(C)c1S(=O)(=O)N(C)CC(=O)Nc1ccc(C)cc1C | / | / | 0% | / | / | /
Cc1cc(C(=O)COC(=O)C23CC4CC(CC(O)(C4)C2)C3)c(C)n1C | 8.2µM* | / | / | / | / | /
COc1ccc(Nc2cc(C)c3ccc(O)cc3n2)cc1 | 7% | 5% | 24µM* | / | -3% | /
Cc1ccc2nc(-c3sc4nc(C)ccc4c3N)[nH]c2c1 | ? | 3.2µM* | 1.2µM* | -11% | 3.2µM* | 2.2µM*
C/C(=N\O)c1cccc[n+]1Cc1ccccc1 | / | / | / | -4%[7.66 µM] | / | -4%[9.22 µM]
CN(C)c1ccc(N=Cc2ccco2)cc1 | ? | 12% | 4.8µM* | 11µM* | 9% | -25%
O=C(CSc1ccc(-c2ccco2)nn1)c1ccccc1 | 13% | 16% | 27µM* | 0% | ? | 18%
Cc1ccc2c(c1)sc1nc(=O)n(-c3cccc(Cl)c3)c(=O)n12 | ? | 1.6µM* | 6% | 5% | 1.6µM* | 11µM*!
Cc1ccc(C)c2nc3sc(C(=O)N4CCOCC4)c(N)c3cc12 | ? | 15% | ? | -5% | ? | /
COc1cc(S(=O)(=O)n2ccnc2C(C)C)ccc1Br | / | / | -15% | / | / | 13%
Cc1ccc(S(=O)(=O)c2nnn3c2nc(N2CCC(C)CC2)c2cc(Cl)ccc23)cc1C | / | / | -4% | / | / | 0%
COc1ccc(Cn2ccc3nc(C)c(C(=O)N4CCN(c5cc(C)ccc5C)CC4)cc3c2=O)cc1 | / | / | 6% | / | / | /
COC(=O)/C(=C/c1c[nH]c2ccccc12)[N+](=O)[O-] | -2% | 5% | 19µM* | / | 12% | /
C[C@@H]1O[C@@H](O)[C@@H](O)[C@H](O)[C@H]1O | / | / | / | -2%[7.66 µM] | / | -8%[9.22 µM]
CCC(=O)N1c2ccccc2CC1C(=O)NCCc1ccc(SC)cc1 (stereo unspecified) | / | / | -2% | / | / | /
COc1ccc(OC)c(-c2csc(NC(=O)c3ccc(F)cc3)n2)c1 | 7% | ? | 11µM* | / | 6% | /
Cc1nn(CC(=O)NC2CC2)c(=O)c2cc3cc(F)ccc3n12 | / | / | -4% | / | / | -11%
CC(=O)n1cc(/C=N/NC(N)=S)c2ccccc21 | 18% | 0% | 0% | 7% | -1% | ?
Cc1ccc(N/C=C2\CCCCC2=O)c(C)c1 | 4% | -2% | ? | 1% | -2% | -6%
COc1cc(C2C(=O)N(C3CCC(C)CC3)CC(=O)N2CCc2ccc(Cl)cc2)ccc1OC(C)C (stereo unspecified) | / | / | 4% | / | / | /
O=C(NCCc1ccccc1)C(=O)NCC(c1ccc2c(c1)OCO2)N1CCOCC1 (stereo unspecified) | / | / | 0% | / | / | /
O=C(Nc1ccc(F)cc1)c1ccc2nc[nH]c2c1 | 5% | 26% | ? | -3% | 18% | ?
Cc1cc(C(=O)CSc2ncccn2)c(C)n1-c1cccc(F)c1 | 10µM* | 3.5µM* | 2.4µM* | 1% | 1.4µM* | ?
SMILES | ELG1 genotox | NPC1 prom act | FLuc counter | Luc counter | Rab9 promoter act | SMN2 splice up
COc1cc(NC(=O)c2ccc(NC(=O)N3CCSc4ncccc43)cc2)cc(OC)c1 | / | / | -10% | / | / | /
CCN(CC)c1ccc(C(=O)NNC(=O)c2cccn2C)cc1 | ? | ? | ? | / | 3.5µM* | /
CC(=O)N1CCN(c2ccc(NC(=O)c3ccc4ccccc4c3)cc2)CC1 | 4% | 25% | -11% | / | ? | /
CCC(=O)Nc1cccc(NC(=O)c2ccc(C)cc2Cl)c1 | 4% | 21% | 19µM* | -5% | ? | 28%
CC1(C)OC(C)(C)/C(=C/Nc2ccc(O)cc2)C1=O | 0% | 5% | -11% | -4% | -2% | -6%
N#C/C(=N\Nc1ccc(F)cc1)C(=N)N1CCCCC1 | 1.6µM* | 0.56µM* | 3µM* | -13% | 0.63µM* | /
COc1ccc(/C=C/C(=O)c2ccc(C(=O)/C=C/c3ccc(OC)c(OC)c3)cc2)cc1OC | 3% | -6% | 2% | / | -5% | /
Nc1c2c(=O)oc(-c3ccccc3)cc2nn1-c1ccccc1 | ? | ? | 4.8µM* | 4% | 0.71µM* | 13µM*
CC(C)C[C@@H](CC(=O)N[C@@H](CCC(=O)O)CC(=O)O)NC(=O)[C@@H]1CNCC[C@H]1NC(=O)C[C@@H](NC(=O)C[C@H](Cc1c[nH]c2ccccc12)NC(=O)[C@@H]1CNCC[C@H]1N)C(C)C | / | / | / | 0% | / | 4%
COc1ccc(NC(=O)/C(C#N)=C/c2cc(C)n(-c3ccc(N4CCOCC4)c([N+](=O)[O-])c3)c2C)cc1 | -8% | -18% | 1% | 3% | -25% | -66%
O=C(Cc1cccs1)N/N=C/C(Cl)=C/c1ccccc1 | ? | ? | -10% | -4% | 3.5µM* | ?
CS(=O)(=O)c1ccc2nc(NC(=O)CN3C(=O)C4CC=CCC4C3=O)sc2c1 (stereo unspecified) | -3% | -6% | ? | 1% | 0% | 9%
O=S(=O)(c1ccc(F)cc1)N1CCC2(CC1)OCCO2 | 2% | 2% | 7% | -1% | 1% | 15%
CCOc1ccc2oc(C(=O)Nc3ccc(N4CCOCC4)cc3)c(C)c2c1 | / | / | 13µM* | -4% | / | -30%
COc1ccc(-c2nc(SCC(=O)Nc3c(F)cccc3F)n[nH]2)cc1 | 16% | -1% | 12µM* | / | -3% | /
O=C(CCc1nnc(-c2ccc(-c3ccccc3)cc2)o1)N1CCCCC1 | ? | ? | 13µM* | / | ? | /
COC(=O)c1ccsc1NC(=O)c1ccc2c(c1)OCCO2 | 14% | -1% | 19µM* | / | 17% | /
O=c1oc2cc(Cl)ccc2n1CSc1nc2ccccc2s1 | 15µM* | ? | 8.5µM* | 6% | ? | 25%
Cn1c(-c2ccc(N)cc2)nc2ccccc21 | ? | ? | 19µM* | / | 4µM* | /
O=C(O)COc1ccc(/C=N/Nc2nc(Nc3ccccc3)nc(N3CCCCC3)n2)cc1 | -2% | -4% | 0.67µM* | -2% | 0% | 11%
S=C(c1ccc(-c2ccc(Cl)cc2Cl)o1)N1CCCC1 | 10% | ? | 11µM* | / | ? | /
Cc1cc(=O)[nH]c(SCC(=O)Nc2ccc3c(c2)OCCO3)n1 | -3% | -39% | 0% | -2% | -42% | /
Nc1ccc2oc(=O)c3ccccc3c2c1 | ? | ? | -19% | 7% | ? | 14µM*
